# This is part of a sample that, as a whole, favours compounds with a hit. Of some 79,000 tested, about 15% had one in any assay. A number with no mark means an inactive call. The source made the active and inactive calls. No stated cut-off is given here; in the data, active means growth inhibition above about 70%; inactive means the rest.
# Columns and labels:
# [1] = NCI Yeast Anticancer Drug Screen. Data for the rad50 strain (AID 155);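 further: 0% = growth of vehicle-only cultures of the same strain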; conditions: S. cerevisiae rad50 strain growth inhibition, hits give high values
# Summary of the method: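 Yeast carrying a defined DNA repair defect were exposed to test compounds, and growth was compared with vehicle-treated controls to give percent inhibition.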
# [2] = NCI Yeast Anticancer Drug Screen. Data for the mec2-1 strain (AID 157); conditions: S. cerevisiae mec2-1 strain, hits give high values
# Summary of the method: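 Yeast mec2-1 mutant treated with compound. Readout: growth inhibition vs vehicle controls.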
# [3] = NCI Yeast Anticancer Drug Screen. Data for the sgs1 mgt1 strain (AID 161);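 further: 0% = growth of cultures given vehicle only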; conditions: S. cerevisiae sgs1 mgt1 strain, hits give high values
# Summary of the method: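 Test agents were incubated with a DNA-repair-mutant yeast strain. Growth was then read and compared against vehicle-treated controls.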
# [4] = NCI Yeast Anticancer Drug Screen. Data for the cln2 rad14 strain (AID 165);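 further: 0% = growth equal to vehicle treated cultures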; conditions: S. cerevisiae cln2 rad14 strain, hits give high values
# Summary of the method: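 cln2 rad14 yeast strain; compound exposure; growth inhibition read vs vehicle controls.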
# [5] = NCI Yeast Anticancer Drug Screen. Data for the bub3 strain (AID 167); conditions: S. cerevisiae bub3 mutant strain, hits give high values
# Summary of the method: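 Compounds were applied to a genetically altered yeast strain carrying a cell-cycle control defect. Growth inhibition was scored against vehicle-treated controls.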
# [6] = NCI Yeast Anticancer Drug Screen. Data for the mlh1 rad18 strain (AID 175); conditions: S. cerevisiae mlh1 rad18 strain growth inhibition, hits give high values
# Summary of the method: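 Yeast w/ defined DNA-repair lesions; compound exposure; growth vs vehicle controls → % inhibition.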
# [7] = at 5.0 µM (retest, dose inferred, filed as 0.5)
# [8] = at 50.0 µM (retest, dose inferred, filed as 5.0)
Structure (SMILES),"growth inhibition [1, 7]","growth inhibition [1, 8]",growth inhibition ([1]; at 50.0 µM),"growth inhibition [2, 7]","growth inhibition [2, 8]",growth inhibition ([2]; at 50.0 µM),"growth inhibition [3, 7]","growth inhibition [3, 8]",growth inhibition ([3]; at 50.0 µM),"growth inhibition [4, 7]","growth inhibition [4, 8]",growth inhibition ([4]; at 50.0 µM),"growth inhibition [5, 7]","growth inhibition [5, 8]",growth inhibition ([5]; at 50.0 µM),"growth inhibition [6, 7]","growth inhibition [6, 8]",growth inhibition ([6]; at 50.0 µM)
CCN(CC)CC(=O)O[C@]1(CC)C(=O)OCc2c1cc1n(c2=O)Cc2cc3ccccc3nc2-1,93% (active),97% (active),83.2% (active),58%,98% (active),87% (active),45%,97% (active),85.1% (active),44%,93% (active),62.5%,43%,97% (active),81.5% (active),91% (active),96% (active),85.6% (active)
COC(=O)C1=C(C(=O)OC)[C]([Hg][CH3])(C(C)=O)N=N1 (configuration not stated),99% (active),99% (active),99.6% (active),99% (active),99% (active),99.5% (active),99% (active),99% (active),99.8% (active),99% (active),99% (active),99.5% (active),99% (active),98% (active),99.2% (active),99% (active),99% (active),99.5% (active)
COC(=O)C(Cl)(Br)CCl (configuration not stated),13%,85% (active),68.5%,6%,86% (active),79.7% (active),4%,49%,42.1%,3%,65%,12.3%,9%,95% (active),43%,8%,81% (active),38.7%
O=[N+]([O-])c1ccc(O)c(CCl)c1,6%,41%,16.5%,-1%,22%,1.6%,0%,36%,20.9%,0%,5%,-4.15%,3%,18%,8.65%,4%,59%,76.2% (active)
CCCCCCCCCCCCN=C(N)N,80% (active),98% (active),99.1% (active),72% (active),99% (active),99.3% (active),87% (active),99% (active),99% (active),59%,98% (active),98.5% (active),96% (active),99% (active),99.4% (active),71% (active),98% (active),98.4% (active)
ClCCN(CCCl)B(N(CCCl)CCCl)N(CCCl)CCCl,-1%,-6%,98.8% (active),-23%,0%,99.3% (active),-11%,10%,99.1% (active),0%,-2%,99.2% (active),3%,-6%,98.8% (active),-13%,-26%,99.3% (active)
CN1CC(Br)(Br)C(=O)N(C)C1=O,18%,99% (active),89.8% (active),2%,100% (active),93.3% (active),-9%,99% (active),92.8% (active),-4%,99% (active),93.4% (active),-18%,100% (active),92.9% (active),2%,100% (active),88% (active)
CCC1CC2C3Cc4ccc(OC)c(O)c4C2(CCN3C)CC1=O (configuration not stated),6%,3%,-6.45%,-12%,-2%,-6%,19%,9%,-8%,14%,11%,-5.3%,24%,19%,-1.25%,9%,9%,-7.5%
Cc1c(N)nc([C@H](CC(N)=O)NC[C@H](N)C(N)=O)nc1C(=O)N[C@H](C(=O)N[C@H](C)[C@@H](O)CC(=O)N[C@H](C(=O)NC(O[C@@H]1O[C@@H](C)[C@@H](N)[C@@H](O)[C@H]1O)C(O)c1nc(-c2nc(C(=O)NCCCCN)cs2)cs1)[C@@H](C)O)[C@@H](O[C@@H]1O[C@@H](CO)[C@@H](O)[C@H](O)[C@@H]1O[C@H]1O[C@H](CO)[C@@H](O)[C@H](OC(N)=O)[C@@H]1O)c1c[nH]cn1 (some centres not stated),96% (active),98% (active),91.7% (active),98% (active),98% (active),92.8% (active),98% (active),98% (active),92.7% (active),96% (active),97% (active),89.8% (active),97% (active),98% (active),92.9% (active),94% (active),97% (active),90.2% (active)
